Screening data (PubChem BioAssay)
NTR1 agonist: NTR1 (human) agonism; P30989; activation, % at 20 µM; 330,000 compounds, 0.17% hits; NTR1-U2OS beta-arrestin-GFP spot imaging, agonist mode;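 active = activation at or above 40% of the spot to cytoplasm intensity ratio, with at least 20 cells analyzed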
ANO1 block: inhibitors of mouse TMEM16A calcium-activated chloride channel. HEK293 TMEM16A/YFP iodide influx fluorescence, ionomycin. 310,000 compounds, 1.2% hits. normalized B-score (activity score, 25-100; higher = stronger inhibition) at 10 µM. AID 588511. Q8BHY3;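 active = ratio plate-corrected score three or more library SD toward inhibition, starting fluorescence score within five deviations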;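 also: score derived from kinetic fluorescence span divided by baseline fluorescence per well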
Target sequence (Q8BHY3 whole entry, looked up): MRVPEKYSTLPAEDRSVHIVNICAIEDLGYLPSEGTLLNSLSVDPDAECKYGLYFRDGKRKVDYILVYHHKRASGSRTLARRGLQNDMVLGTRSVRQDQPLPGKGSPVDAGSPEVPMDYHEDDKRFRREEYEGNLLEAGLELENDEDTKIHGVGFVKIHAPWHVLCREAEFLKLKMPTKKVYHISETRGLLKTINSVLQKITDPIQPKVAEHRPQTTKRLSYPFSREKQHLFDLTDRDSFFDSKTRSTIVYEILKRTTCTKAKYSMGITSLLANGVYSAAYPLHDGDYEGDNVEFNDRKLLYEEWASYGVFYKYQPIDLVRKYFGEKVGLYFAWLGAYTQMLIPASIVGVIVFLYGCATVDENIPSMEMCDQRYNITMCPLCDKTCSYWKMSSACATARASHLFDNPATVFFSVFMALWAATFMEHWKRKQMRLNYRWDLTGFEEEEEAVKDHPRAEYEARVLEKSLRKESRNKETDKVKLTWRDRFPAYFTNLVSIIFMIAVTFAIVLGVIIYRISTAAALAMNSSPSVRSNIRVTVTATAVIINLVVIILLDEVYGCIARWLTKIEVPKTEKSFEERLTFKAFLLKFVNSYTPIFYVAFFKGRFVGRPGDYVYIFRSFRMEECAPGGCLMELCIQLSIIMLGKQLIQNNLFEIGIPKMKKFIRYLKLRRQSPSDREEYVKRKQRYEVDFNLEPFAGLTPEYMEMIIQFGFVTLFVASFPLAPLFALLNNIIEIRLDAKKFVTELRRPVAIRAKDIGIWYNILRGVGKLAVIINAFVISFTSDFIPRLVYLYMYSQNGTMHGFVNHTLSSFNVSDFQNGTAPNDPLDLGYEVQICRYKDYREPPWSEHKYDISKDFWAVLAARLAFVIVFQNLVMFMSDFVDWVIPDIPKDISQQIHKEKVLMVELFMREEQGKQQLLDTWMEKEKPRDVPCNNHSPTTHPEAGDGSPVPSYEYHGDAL
MEKK3 PB1 HTS: modulators (inhibitors or enhancers) of MEK5 binding to human MEKK3 PB1 domain | Q99759 | bead-based flow cytometry, Alexa488-MEK5 binding to MEKK3; actives lie on both sides; 0 = blocked by unlabeled MEK5, 100 = vehicle | binding response (% of control), % at 10 µM | 290,000 compounds, 1.4% hits | AID 1529;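 active = binding response more than 3 SD above or below the average of its plate-row segment, actives on both sides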;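 also: Alexa488 bead fluorescence after subtracting the streptavidin-only scavenger bead signal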
MEKK2mut PB1 HTS: signal of MEK5 binding to mutant human MEKK2 PB1 domain; percent response, % at 10 µM; bead flow cytometry, Alexa488-MEK5 binding to MEKK2 mutant; 290,000 compounds, 0.35% hits; AID 1530; in the data active = percent response above about 24%, passing the limit was not always enough
TMEM16A act: mouse TMEM16A channel activation, primary screen. Q8BHY3. HEK293 TMEM16A/YFP-H148Q/I152L, iodide quench fluorescence; active compounds read low. B-score at 10 µM. 340,000 compounds, 0.3% hits. AID 623877;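 active = fluorescence-ratio B-score plate-corrected deviation score at least 3 library SD below zero, with starting fluorescence score within 5 deviations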;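 also: channel opened by trigger with iodide after compound preincubation; score built on the fluorescence ratio of max minus min over baseline; more negative score means more quench and so TMEM16A activation or potentiation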
MEKK2wt PB1 HTS: raises or lowers MEK5 binding to wildtype human MEKK2 PB1 domain. Q9Y2U5. bead flow cytometry, Alexa488-MEK5 binding to MEKK2 WT; actives lie on both sides. binding response (% of control), % at 10 µM. 290,000 compounds, 1.1% hits; in the data active = binding response below about 67% or above about 130%
Hits are given with their value; n = inactive; x = no result shown; ! = repeats disagree; [ ] = another dose, or the depositor's remark. A selection: hits, their analogues and other compounds. The true share with any hit is near 3.4%.

SMILES | NTR1 agonist | ANO1 block | MEKK3 PB1 HTS | MEKK2mut PB1 HTS | TMEM16A act | MEKK2wt PB1 HTS
COc1ccc(N2CCCn3c2nc2c3c(=O)n(CCc3ccccc3)c(=O)n2C)cc1 | n | n | n | n | -5 | n
CSc1ccccc1OCc1cc(C(=O)N2CCC(Oc3cccnc3)CC2)no1 | n | 25 | n | n | n | n
O=C1NN(c2ccccc2)C(=O)/C1=C\c1ccccc1OCC(=O)N1CCOCC1 | n | 25 | n | n | n | n
CCOc1cccc(/C=C/c2ccc3cccc(O)c3n2)c1O | n | n | n | n | n | n
Cc1csc(NC(=O)CSc2ncnc3c2cnn3-c2ccccc2Cl)n1 | n | 100 | n | n | n | n
COc1ccccc1C(=O)OCc1ccc2sc(C)nc2c1 | n | n | n | n | n | n
C/C(=N\O)C(C)Oc1ccc(Cl)cc1 (centres undefined) | n | n | n | n | n | n
N=c1n(CCN2CCCC2)c2ccccc2n1CC(O)c1ccc(Cl)c(Cl)c1 (centres undefined) | n | n | n | n | n | 152
O=C(NCc1cccc(Cl)c1)c1cc(COc2ccc3ncccc3c2)on1 | n | 100 | n | n | n | n
CCCN1CCN(C(=O)C2CCN(S(=O)(=O)c3ccc4c(c3)NC(=O)C(C)S4)CC2)CC1 (centres undefined) | n | n | n | 25 | n | 51
Cc1nc2ccccc2c2oc(C(=O)NCCCN3CCCC(C)C3)cc12 (centres undefined) | n | n | n | n | n | n
COc1ccccc1/C=N/Nc1nccnc1Cl | n | n | n | n | n | n
CCOc1ccc(S(=O)(=O)NCCCl)cc1 | n | n | n | n | n | n
O=C(NCc1ccc(Cl)cc1)c1cccc2c1C(=O)N(CC1CCCO1)C2 (centres undefined) | n | n | n | n | n | n
CC(=O)c1cn(-c2ccc(Cl)cc2)c(=O)n(Cc2ccc(F)cc2)c1=O | n | n | n | n | n | n
N#Cc1ccc(CN2CCN(CC(=O)NCCc3ccc(Cl)cc3Cl)CC2)cc1 | n | n | n | 28.0 | n | 151.0
C/C=C(\C)C(=O)OC1CC(C)(C)C[C@H]2C3=CC[C@@H]4[C@@]5(C)CCC(O[C@@H]6O[C@@H](C(=O)O)[C@@H](O)C(O[C@@H]7OC[C@H](O)[C@@H](O)[C@@H]7O[C@@H]7OC(CO)C(O)[C@@H](O)[C@@H]7O)C6O[C@@H]6OC(CO)C(O)C(O)C6O)[C@@](C)(CO)[C@@H]5CC[C@]4(C)[C@]3(C)CC(O)[C@@]12CO (some centres undefined) | n | x | x | x | -32 | x
O=C(/C=C/c1ccc(O)c(O)c1)OC(Cc1ccc(O)c(O)c1)C(=O)O (centres undefined) | n | n | n | n | n | n
Fc1ccccc1-c1csc(=Nc2cccnc2)n1CC1CCCO1 (centres undefined) | n | n | n | n | n | n
CN(C)c1ccc(O)c2c1CC1CC3[C@@H](N(C)C)C(=O)C(C(N)=O)C(=O)[C@]3(O)C(=O)C1C2=O (some centres undefined) | n | x | x | x | -9.4 | x
CCNc1nc(-c2cc(C)n(Cc3ccco3)c2C)cs1 | n | n | n | n | n | -21
N#C/C(=N\Nc1ccc([N+](=O)[O-])cc1)C(N)=S | n | 100 | n | n | n | n
O=S(=O)(c1ccccc1)c1nnn2c1nc(NC1CCN(Cc3ccccc3)CC1)c1cc(Cl)ccc12 | n | n | n | 33.0 | n | 138.0
COc1cccc(OC)c1C(=O)NNS(=O)(=O)c1ccc2ccccc2c1 | n | n | n | n | n | n
NS(=O)(=O)c1ccc(NC(=O)c2cc(Cl)ccc2Cl)cc1 | n | n | x | x | -5.48 | x
SMILES | NTR1 agonist | ANO1 block | MEKK3 PB1 HTS | MEKK2mut PB1 HTS | TMEM16A act | MEKK2wt PB1 HTS
CCCCNC(=O)CNC(=O)c1cccs1 | n | n | n | n | n | n
COc1cc([N+](=O)[O-])ccc1NC(=O)CC1SC(=Nc2ccc(F)cc2)N(CCC2=CCCCC2)C1=O (centres undefined) | n | n | n | n | n | n
C=CCOn1c(=O)c(-c2ccc(OCC)cc2)[n+]([O-])c2ccccc21 | n | n | n | n | n | n
O=C1CC(=C(c2ccccc2)c2ccccc2)C(=O)N1CCCN1CCN(c2cccc(Cl)c2)CC1 | n | n | n | n | n | n
COc1ccc(C(=O)C2CCN(C(=S)Nc3ccc(F)cc3)CC2)cc1 | n | n | n | n | n | n
O=S1(=O)N=C(Nc2ccc(N3CCOCC3)cc2)c2ccccc21 | n | n | n | n | n | 37
FC(F)(F)c1ccc(N2CCN(c3ncnc4c3nnn4Cc3ccccc3Cl)CC2)cc1 | n | n | n | n | n | n
CCOC(=O)N1CCN(C(=O)C(=O)c2cn(CC(=O)N3CCCCCC3)c3ccccc23)CC1 | n | n | n | n | n | 2.0
CCOC(=O)c1ccc2c(c1)N(CC#N)C(=O)C(C)(C)O2 | n | 25 | n | n | n | n
CN1CCN(NC(=O)c2ccc(COc3ccccc3Br)o2)CC1 | n | n | n | n | n | n
COC(=O)[C@@]12CCCCN1[C@H](c1ccc(SC3CCCCC3)cc1)[C@@H]1C(=O)N(C)C(=O)[C@@H]12 | n | n | x | x | -7.89 | x
CN(CCCNC(=O)c1cc2c(Cl)nc3ccccc3c2s1)Cc1ccccc1 | n | n | n | n | n | 193
Cc1cccc(NC(=S)NCC(C)CSc2ccc(Cl)cc2)c1 (centres undefined) | n | 25 | n | n | n | n
CC(C)(C)c1ccc(/C=N/NC(=O)C(=O)NCCCN2CCOCC2)cc1 | n | n | n | n | n | n
Cc1cccc2cc(CN(Cc3ccccc3)C(=O)c3cccc(F)c3)c(Cl)nc12 | n | n | n | n | n | n
Cc1c(Cl)cccc1NC(=S)NC1CCN(Cc2ccccc2)CC1 | n | n | n | n | n | n
O=C(Nc1cccc(C(F)(F)F)c1)N(Cc1ccc(Cl)cc1)CC(O)C(F)(F)F (centres undefined) | n | 100 | n | n | n | n
CCn1cnc2sc(C(=O)N3CCN(Cc4ccc5c(c4)OCO5)CC3)c(C)c2c1=O | n | 25 | x | x | x | x
NC(=S)NN=C(c1ccc(F)cc1)C1CC1 | x | x | x | x | n | x
O=[N+]([O-])c1ccc(N2CCOCC2)cc1O | n | n | n | n | n | n
Oc1c(N=Nc2ccccn2)ccc2ccccc12 | n | n | n | n | n | 36
Cc1ccccc1Nc1nc(N)nc(COC(=O)CC2CC3CCC2C3)n1 (centres undefined) | n | n | n | n | n | n
CCS(=O)(=O)c1ccc(-c2csc(-c3ccccc3)n2)c(Cl)c1Cl | n | 25 | n | n | n | n
CCN(CC)CCNC(=O)c1ccc(NC(=O)c2ccc(Cl)c(S(=O)(=O)Nc3ccccc3OC)c2)cc1 | x | x | n | n | x | 147
Cc1nc2ccccc2n1CC(O)COc1ccc(Br)cc1 (centres undefined) | n | 25 | n | n | n | n
Cc1ccc2c(c1)C(CCN)C(=O)N2Cc1ccccc1 (centres undefined) | n | n | n | n | n | n
COc1cc(C#N)ccc1OC(=O)c1cccc(S(=O)(=O)N2CCN(C)CC2)c1 | n | n | x | x | n | x
